Here are results for 38 compounds from PubChem BioAssay (NCATS).

Records with an inconclusive call do not appear. A call without a number means that no potency is given here. Unmarked numbers belong to inactive results. Calls of active or inactive are those of the source. The call rests on the fitted dose curve; in most records, active means well fitted cell-killing curve with a large enough effect; inconclusive means small, poorly fitted or top-dose-only effect, or effect the other way; inactive means flat fitted curve, though single readings scatter. Where a SMILES comes first, the peptide text is derived from it. The star is where a group is joined. βNA = c1ccc2cc(N*)ccc2c1; Cbz = O=C(OCc1ccccc1)*

The experiment deals with Tov112D. Kind of experiment: Primary qHTS to identify gynecologic anti-cancer compounds using libraries of approved drugs and bioactive compounds (AID 1345084). Further: nearly all actives have a fitted effect of over 55% in size. Particulars: Gynecologic cancer cell panel viability, ATPlite luminescence, 48 h; series mostly up to 57.5 µM. An outline of the steps: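 Cell viability after 48 h drug treatment, ATPlite luminescence readout; five doses.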
Background: qHTS replaces the single test concentration by a dilution series.
As to `Cc1ccccc1N1CCN(S(=O)(=O)C[C@]23CC[C@H](C[C@@H]2NC(=O)[C@@H](N)CCS(C)(=O)=O)C3(C)C)CC1`, the Potency result was “inactive”.
With `O=C(OCc1ccccc1O[C@@H]1O[C@H](CO)[C@@H](O)[C@H](O)[C@H]1O)C1(O)C=CCCC1O` (stereo partly drawn), the Potency entry is “inactive”.
On the same count and under the same terms, to `C/C(=C/CO)CC[C@H]1[C@]2(C)C[C@H](O)CC(C)(C)[C@H]2CC[C@]1(C)O` belongs “inactive”; to `C[C@@H]1C[C@@H](O)[C@@]23CO[C@]2(CO)CCC[C@@H]3[C@@]12C[C@@H](c1ccoc1)OC2=O`, “inactive”.
With `COc1cc2c(c(OC)c1O)C(c1ccc(O)cc1)C1C(=O)OC3C(COC(=O)C1=C2)OC(CO)(OC1OC(COC(=O)/C=C/c2ccc(OC4OC(C)C(O)C(O)C4O)cc2)C(O)C(O)C1O)C3O` (stereo not drawn), the activity change, negative = cytotoxicity is -3.14% [at 11.6 µM].
On to `C=C1C(=O)O[C@@H]2/C=C(\C)CC/C=C(\C(=O)O[C@@H]3O[C@H](CO)[C@@H](O)[C@H](O)[C@H]3O)CC[C@@H]12`, for which the Potency result is “inactive”.
Same read-out and setting: to `CC(CC12CCCN1C(=O)C1CCCN1C2=O)OC(N)=O` (stereo not drawn) belongs “inactive”; to `Nc1ncnc2c1c(COc1cccc(Cl)c1)nn2C1CCOCC1`, “inactive”; to `CC1(C)C(=O)N2c3ccccc3C(O)(CC(C(=O)O)n3cnc4ccccc4c3=O)C2N1O` (stereo not drawn), “inactive”.
Still for that read-out and setting: to `CC12CC34CC(O)C5C(CO)(CO)CC(=O)CC5(C)C3CC1C2C4` (stereo not drawn) belongs “inactive”.
Same read-out and setting: then `O=C(O)Cc1cn([C@@H]2OC[C@@H](O[C@@H]3O[C@H](CO)[C@@H](O)[C@H](O)[C@H]3O)[C@H](O)[C@H]2O[C@@H]2O[C@H](CO)[C@@H](O)[C@H](O)[C@H]2O)c2ccccc12`, with “inactive”; and `CC(C)C1CCC(CO)=CC1/C=C(\CO)C(=O)OCC1(O)CCC(C(C)C)C2C=C(C(=O)O)COC(=O)C21` (stereo not drawn), with “inactive”; and `COC(=O)c1ccc(OC)cc1O[C@@H]1O[C@H](CO[C@@H]2OC[C@@H](O)[C@H](O)[C@H]2O)[C@@H](O)[C@H](O)[C@H]1O`, with “inactive”.
For `CCNC(=O)OC1CCN(c2nncc3cc(OC)c(OC)cc23)CC1`, the Potency entry is “inactive”.
Still for that read-out and setting: then `CC1=CCC[C@@H]2[C@@](C)(CCc3ccoc3)[C@H](C(=O)O)CC[C@@]12C`, with “inactive”.
Regarding `C=C1C(=O)O[C@@H]2C[C@]3(C)[C@@H](CCC(C)=O)[C@@H]3C[C@H]12`, the Potency result is “inactive”.
As for `CCC(C)/C=C(C)/C=C/C1=CC2=C(Cl)C(=O)C(C)(OC(C)=O)C(=O)C2=CN1C(CCC(=O)O)C(=O)O` (stereo not drawn), the Potency entry is “inactive”.
Still for that read-out and setting: then `C=C[C@@]1(C)CCC2=C([C@H]1OC(C)=O)[C@H](OC(C)=O)CC1[C@](C)(C(=O)OC)CC[C@H](OC(C)=O)[C@]21C` (stereo partly drawn), with “inactive”; and `COc1ccc(C2C(C(=O)O)C(C(=O)O)C2c2ccc(OC)cc2O[C@@H]2O[C@H](CO)[C@@H](O)[C@H](O)[C@H]2O)c(O[C@@H]2O[C@H](CO)[C@@H](O)[C@H](O)[C@H]2O)c1` (stereo partly drawn), with “inactive”; and `Cc1ccccc1-n1nc(-c2c(-c3ccc(F)cc3)nn3c2NC[C@@H](CO)C3)ccc1=O`, with “inactive”.
Same read-out and setting: then `COc1cc(C(=O)OC[C@@]2(O)CO[C@@H](O[C@H]3[C@H](Oc4ccc(O)cc4)O[C@H](CO)[C@@H](O)[C@@H]3O)[C@@H]2O)cc(OC)c1O`, with “inactive”; and `CC(=O)OC/C(=C/C(=O)O)CC[C@@H]1C(CO)=CC[C@@H]2C(C)(C)CCC[C@@]12C`, with “inactive”.
The same measure, in the same setting: then `C/C=C/C=C/C(O)=C1/C(=O)[C@]2(C)C(=O)[C@@](C)(O)[C@H]1[C@H]([C@@]1(C)OC(=O)C(C)=C1O)[C@H]2C(=O)CC/C=C/C`, with “inactive”; and `Cc1nc2cc(-c3cc(F)cc(C#N)c3)ccc2s1`, with “inactive”.
As to `C=C(C)C(O)COc1ccc(CC(=O)O)cc1` (stereo not drawn), the Potency result is “inactive”.
Still for that read-out and setting: then `CC1(C)O[C@H]2CC(=O)OC[C@@]23C1=C(O)C(=O)[C@]1(C)C3CC[C@@]2(C)[C@H](c3ccoc3)OC(=O)[C@H]3O[C@]321` (stereo partly drawn), with “inactive”.
Turning to `C[C@@H]1O[C@@H](O[C@H]2[C@H](OC(=O)[C@]34CCC(C)(C)C[C@H]3C3=CCC5[C@@]6(C)C[C@@H](O)[C@@H](O)[C@@](C)(CO)C6[C@H](O)C[C@@]5(C)[C@]3(C)CC4)OC[C@H](O)[C@@H]2O)[C@H](O)[C@H](O)[C@H]1O[C@@H]1OC[C@@H](O)[C@H](O[C@H]2O[C@H](C)[C@@H](O)[C@H](O)[C@@H]2O)[C@H]1O` (stereo partly drawn), the activity change, negative = cytotoxicity is 3.92% [at 11.6 µM].
Turning to `CC(C)CC(NC(=O)OCc1ccccc1)C(=O)NC(CC(C)C)C(=O)NC(CCC(=O)O)C(=O)Nc1ccc2ccccc2c1` (stereo not drawn) (Cbz-Leu-Leu-Glu-βNA; configuration not given here), the Potency result is “inactive”.
Still for that read-out and setting: to `CC1CC2OCC3(O)CCC(O)C(C14CC(c1ccoc1)OC4=O)C23CO` (stereo not drawn) belongs “inactive”.
`COC(=O)C(CC1(O)c2ccccc2N2C(=O)C(C)(C)N(O)C21)n1cnc2ccccc2c1=O` (stereo not drawn): the Potency result is “inactive”.
Take `CC(=O)OC[C@]12[C@@H](OC(=O)c3ccoc3)C[C@@H]3[C@@H](OC(C)=O)[C@]1(OC3(C)C)[C@@](C)(O)C[C@H](OC(=O)c1ccoc1)[C@@H]2OC(=O)c1ccoc1`: the Potency result was “inactive”.
Still for that read-out and setting: to `CC(C)c1ccc2c(c1)CCC1[C@](C)(C(=O)O)CCC[C@]21C` (stereo partly drawn) belongs “inactive”; to `CC[C@H]1OC(=O)[C@H](C)C(=O)[C@H](C)[C@@H](OC2O[C@H](C)C[C@H](N(C)C)[C@H]2O)[C@@H](C)C[C@@H](C)C(=O)/C=C/[C@]1(C)O` (stereo partly drawn), “inactive”; to `C=C(CCO[C@@H]1O[C@H](CO)[C@@H](O)[C@H](O)[C@H]1O)C(=O)O`, “inactive”.
As to `COC(=O)C1=C[C@@H](O)[C@@H](O)[C@H](O[C@@H]2O[C@H](CO)[C@@H](O)[C@H](O)[C@H]2OC(=O)/C=C/c2ccccc2)C1`, the Potency result was “inactive”.
The same measure, in the same setting: to `COc1ccc(O[C@@H]2O[C@H](CO)[C@@H](O)[C@H](O)[C@H]2O)cc1OC` belongs “inactive”.
On to `C=CC(C)(CC/C=C(\C)C(=O)OC[C@H]1O[C@@H](OC(C)(C=C)CC/C=C(\C)C(=O)O[C@H]2[C@H](O)[C@@H](O)[C@H](OC(C)(C=C)CC/C=C(\C)C(=O)O)O[C@@H]2CO)[C@H](O)[C@@H](O)[C@@H]1O)O[C@@H]1O[C@H](CO)[C@@H](O)[C@H](O)[C@H]1O` (stereo partly drawn), for which the activity change, negative = cytotoxicity was 8.98% [at 11.6 µM].
On to `CC(C)=C1C[C@@]2(C)C(=CC1=O)CC[C@@H](O)[C@@H]2C`, for which the Potency result was “inactive”.
